Results taken from ChEMBL document CHEMBL3988442, “University of Dundee, Small-Polar-MMV Screening Library” (2021).

These molecules were tested against Chromo domain-containing protein 1 (Saccharomyces cerevisiae (strain ATCC 204508 / S288c) (Baker's yeast)) (UniProt P32657) (assay: ScCHD-1 Enzyme Inhibition Assay). Conditions: 30 µM.
Type: functional
Parameters: scale not given: in the data most compounds retested in dose-response had high values

Chain of Chromo domain-containing protein 1 (Saccharomyces cerevisiae (strain ATCC 204508 / S288c) (Baker's yeast)) (P32657 whole entry, the tested form may be a part): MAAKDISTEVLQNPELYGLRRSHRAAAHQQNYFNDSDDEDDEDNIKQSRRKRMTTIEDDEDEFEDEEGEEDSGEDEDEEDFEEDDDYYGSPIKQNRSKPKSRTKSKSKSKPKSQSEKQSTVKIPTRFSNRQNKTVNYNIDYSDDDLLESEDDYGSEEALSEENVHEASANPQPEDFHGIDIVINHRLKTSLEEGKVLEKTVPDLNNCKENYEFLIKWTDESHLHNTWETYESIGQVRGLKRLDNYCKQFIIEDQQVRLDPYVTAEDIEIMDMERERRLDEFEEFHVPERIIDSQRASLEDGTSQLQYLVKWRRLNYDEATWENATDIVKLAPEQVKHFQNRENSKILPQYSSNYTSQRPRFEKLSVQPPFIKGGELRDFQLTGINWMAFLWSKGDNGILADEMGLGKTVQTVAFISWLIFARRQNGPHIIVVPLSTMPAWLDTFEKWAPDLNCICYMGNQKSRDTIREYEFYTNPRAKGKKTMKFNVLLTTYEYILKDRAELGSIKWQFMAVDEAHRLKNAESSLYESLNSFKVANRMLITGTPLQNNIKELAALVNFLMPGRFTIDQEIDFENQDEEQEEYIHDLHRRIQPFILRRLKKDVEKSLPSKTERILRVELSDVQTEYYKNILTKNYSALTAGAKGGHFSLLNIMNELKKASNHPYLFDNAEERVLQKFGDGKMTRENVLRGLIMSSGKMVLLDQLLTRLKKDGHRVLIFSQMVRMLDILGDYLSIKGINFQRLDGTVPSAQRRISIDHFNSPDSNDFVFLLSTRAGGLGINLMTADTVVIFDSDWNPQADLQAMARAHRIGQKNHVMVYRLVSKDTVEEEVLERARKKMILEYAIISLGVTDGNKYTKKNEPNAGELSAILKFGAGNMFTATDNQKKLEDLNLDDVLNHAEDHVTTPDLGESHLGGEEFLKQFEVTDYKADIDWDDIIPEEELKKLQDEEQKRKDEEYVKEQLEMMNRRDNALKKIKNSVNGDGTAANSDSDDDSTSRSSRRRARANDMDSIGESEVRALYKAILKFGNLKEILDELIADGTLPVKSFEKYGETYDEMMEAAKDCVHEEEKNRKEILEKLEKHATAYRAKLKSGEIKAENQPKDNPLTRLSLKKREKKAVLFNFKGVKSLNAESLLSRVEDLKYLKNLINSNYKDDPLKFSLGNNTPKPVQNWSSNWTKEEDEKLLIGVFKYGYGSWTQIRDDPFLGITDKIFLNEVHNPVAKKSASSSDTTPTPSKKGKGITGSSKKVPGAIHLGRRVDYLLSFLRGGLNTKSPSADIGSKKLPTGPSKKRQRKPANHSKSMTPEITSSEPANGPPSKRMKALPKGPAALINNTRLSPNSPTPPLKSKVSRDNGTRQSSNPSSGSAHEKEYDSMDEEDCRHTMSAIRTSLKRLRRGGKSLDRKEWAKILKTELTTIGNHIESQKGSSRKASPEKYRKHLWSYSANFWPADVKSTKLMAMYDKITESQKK

| Compound | Percent Effect [%] |
| --- | --- |
| COCCn1ccc(NC(=O)Nc2cccnc2)n1 | -6.3 |
| CCN(C(=O)CCCOc1ccccc1F)c1ccncc1 | -5.44 |
| O=C(NC1CC1)[C@@H]1CCO[C@@H]2CCN(C3CCOCC3)C[C@@H]21 | -7.95 |
| Cc1nc(C)n(CC2CCCN(c3ncnc4sccc34)C2)n1 (stereo not given) | -6.06 |
| Cc1nn(C)c(Cl)c1C1CCCN1C(=O)c1cc(Cl)c[nH]1 (stereo not given) | 2.56 |
| COc1c(C2CCCN2Cc2csc(C(C)C)n2)c(C)nn1C (stereo not given) | -7.12 |
| CNc1cncc(C2CCCN2Cc2ccccn2)n1 (stereo not given) | -18.3 |
| CC(=O)Nc1nc(C(=O)N2CCCC2Cn2cc(C)cn2)cs1 (stereo not given) | -19.2 |
| O=C(NCCN1CCCCCC1=O)c1ccn(-c2ccc(F)cc2)n1 | -5.87 |
| O=C(NCCCn1cccn1)N1CCCC1c1ccncc1 (stereo not given) | -6.79 |
| CC(C)c1nnc(NC(=O)NCc2ccnc(N(C)C)c2)s1 | -17.6 |
| CC(NC(=O)N(C)Cc1ccc(Cl)s1)c1ccccn1 (stereo not given) | -14.9 |
| CCc1nnc2n1CCN(C(=O)c1cnc3ccccc3n1)C2 | -3.35 |
| O=C(c1ccccc1N1CCOCC1)N1CCCC(n2cccn2)C1 (stereo not given) | -3.66 |
| CSc1ccc(NC(=O)Nc2ccc3c(c2)N(S(C)(=O)=O)CC3)cc1 | -6.55 |
| OCC1CCCN1c1cc(NCCc2c[nH]c3ccccc23)ncn1 (stereo not given) | -5.88 |
| CC1CCN(C(CNC(=O)CCn2cccn2)c2cccs2)CC1 (stereo not given) | -5.13 |
| CSCC[C@H](N)C(=O)NCc1cc2n(n1)CCCN(C(=O)C1CCC1)C2 | -3.49 |
| COC(=O)c1ccc(N2CCN(C(=O)c3ccncc3)C(C)C2)cc1 (stereo not given) | -9.65 |
| Cc1cccnc1NCCNC(=O)[C@H]1CNC[C@@H](C(=O)N2CCCC2)C1 | -4.52 |

| Compound | Percent Effect [%] |
| --- | --- |
| Cc1ccccc1CNC(=O)Cc1c(C)nc2cc(=O)[nH]n2c1C | -11.1 |
| CC(Cn1ccnc1)NC(=O)C1(c2ccc(F)cc2)CC1 (stereo not given) | -3.1 |
| O=C1NC(c2ccccc2)=N[C@@]12CC[C@@H]1CN(Cc3ccco3)C[C@@H]12 | -2.32 |
| Cc1nc(CO[C@@H]2CN(Cc3cnn(C)c3)[C@@H]3COC[C@@H]32)cs1 | 3.26 |
| COCC(=O)N1CCC[C@]2(C(=O)N(C)C)CN(c3ccccn3)C[C@@H]2C1 | -8.42 |
| O=C(c1ccc(Br)o1)N1CCCC(n2cncn2)C1 (stereo not given) | 1.43 |
| CCCOc1ccc(NC(=O)NCCC(=O)N(C)C)cc1Cl | -6.34 |
| COCCNC(=O)C1(c2ccccc2C)CCOCC1 | -1.03 |
| O=C(CN1CCN(CC(O)C2CC2)CC1)NCc1ccc(F)cc1 (stereo not given) | -7.59 |
| Cc1cnn(CCNCc2nc(COc3ccc(F)cc3)no2)c1 | -8.97 |
| CN(C)C(=O)Cc1nc(CN2CCn3c(nnc3C3CC3)C2)cs1 | -2.27 |
| CC(C)c1ncc2c(n1)CN(Cc1nc(-c3cccs3)no1)CC2 | 8.9 |
| Cc1n[nH]cc1CNc1ccc2c(c1)N(C(=O)OC(C)(C)C)CCC2 | 0.972 |
| CCn1cc(N2Cc3nc(N)ncc3C2=O)cn1 | -15.1 |
| Cc1cccc(-c2ccc(C(=O)NCC(C)(C)C(N)=O)c(=O)[nH]2)c1 | -14.8 |
| CN(C)C(=O)CN1CCCC2(CCN(c3ccsc3)C2=O)C1 (stereo not given) | -5.89 |
| Cc1nc(N2CCCC2)ncc1-c1cc(O)nc(N2CCCC2)n1 | -1.52 |
| O=C(c1ccc(C2CCCO2)s1)N1CCS(=O)(=O)CC1 (stereo not given) | -2.6 |
| OC(CN1CCN(Cc2nnc(C3CC3)o2)CC1)c1ccccc1 (stereo not given) | -2.36 |
| CC(=O)c1cc(CC(=O)NCc2ccc(CN(C)C)cc2)cs1 | -2.09 |
